Compound activity from PubChem BioAssay.
This is a sample that favours compounds with a hit; in the whole collection about 3.4% have one here.
ANO1 block: mouse TMEM16A channel inhibition, primary screen; Q8BHY3; HEK293 TMEM16A/YFP iodide influx fluorescence, ionomycin; normalized B-score (activity score, 25-100; higher = stronger inhibition) at 10 µM; 310,000 compounds, 1.2% hits;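 active means ratio plate-corrected score three or more library SD toward inhibition, starting fluorescence score within five deviations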;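 further: score derived from kinetic fluorescence span divided by baseline fluorescence per well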
MEKK2mut PB1 HTS: signal of MEK5 binding to mutant human MEKK2 PB1 domain; percent response, % at 10 µM; 290,000 compounds, 0.35% hits; bead flow cytometry, Alexa488-MEK5 binding to MEKK2 mutant; in the data active means percent response above about 24%, passing the limit was not always enough
MEKK2 WT-MEK5: raises or lowers MEK5 binding to wildtype human MEKK2 PB1 domain; Q9Y2U5; bead flow cytometry, Alexa488-MEK5 binding to MEKK2 WT; actives lie on both sides; binding response (% of control), % at 10 µM; 290,000 compounds, 1.1% hits; AID 1531; in the data active means binding response below about 67% or above about 130%
MEKK3 PB1 HTS: raises or lowers MEK5 binding to the human MEKK3 PB1 domain. Q99759. binding response (% of control), % at 10 µM. 290,000 compounds, 1.4% hits. bead-based flow cytometry, Alexa488-MEK5 binding to MEKK3; actives lie on both sides; 0 = blocked by unlabeled MEK5, 100 = vehicle;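 active means binding response more than 3 SD above or below the average of its plate-row segment, actives on both sides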;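 further: Alexa488 bead fluorescence after subtracting the streptavidin-only scavenger bead signal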
Target sequence (Q99759 whole entry, looked up, the tested form may be a part): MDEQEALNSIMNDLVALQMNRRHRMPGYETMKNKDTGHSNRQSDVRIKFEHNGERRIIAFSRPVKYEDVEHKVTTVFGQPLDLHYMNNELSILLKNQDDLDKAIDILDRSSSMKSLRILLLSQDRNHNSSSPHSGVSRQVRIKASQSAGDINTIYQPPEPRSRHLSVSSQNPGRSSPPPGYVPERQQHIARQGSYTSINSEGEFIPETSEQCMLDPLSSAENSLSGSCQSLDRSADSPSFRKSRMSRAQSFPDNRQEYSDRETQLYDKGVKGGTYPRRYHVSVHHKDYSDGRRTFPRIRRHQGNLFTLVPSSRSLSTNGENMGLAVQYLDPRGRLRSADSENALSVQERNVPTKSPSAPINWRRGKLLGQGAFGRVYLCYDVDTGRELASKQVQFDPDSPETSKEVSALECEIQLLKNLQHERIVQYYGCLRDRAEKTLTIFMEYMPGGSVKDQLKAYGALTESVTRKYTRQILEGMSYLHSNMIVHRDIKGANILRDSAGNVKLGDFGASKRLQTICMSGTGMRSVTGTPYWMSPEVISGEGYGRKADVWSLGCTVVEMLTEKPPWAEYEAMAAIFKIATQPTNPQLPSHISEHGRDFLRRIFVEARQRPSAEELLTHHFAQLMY
NTR1 ag: activates human neurotensin receptor 1; NTR1-U2OS beta-arrestin-GFP spot imaging, agonist mode; activation, % at 20 µM; 330,000 compounds, 0.17% hits;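 active means activation at or above 40% of the spot to cytoplasm intensity ratio, with at least 20 cells analyzed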;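 further: 0% = DMSO without peptide and 100% = 100 nM NTR1 peptide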
TMEM16A act: activates or potentiates the mouse TMEM16A chloride channel. HEK293 TMEM16A/YFP-H148Q/I152L, iodide quench fluorescence; active compounds read low. Q8BHY3. B-score at 10 µM. 340,000 compounds, 0.3% hits. AID 623877;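 active means fluorescence-ratio B-score plate-corrected deviation score at least 3 library SD below zero, with starting fluorescence score within 5 deviations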;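 further: channel opened by trigger with iodide after compound preincubation; score built on the fluorescence ratio of max minus min over baseline; more negative score means more quench and so TMEM16A activation or potentiation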
* = called active by the depositor; i = inactive; / = no result given; ! = not confirmed by another sample; [ ] = another dose, or the depositor's remark.

SMILES | ANO1 block | MEKK2mut PB1 HTS | MEKK2 WT-MEK5 | MEKK3 PB1 HTS | NTR1 ag | TMEM16A act
CN1/C(=C\C(=O)COC(=O)Cn2nnc(-c3ccccc3)n2)C(C)(C)c2ccccc21 | 25* | 1.0 | 96.0 | 96.0 | 0.0 | i
Cc1ccc(C)c(NC(=O)C(Sc2nc3ccc(C)cc3[nH]2)c2ccccc2)c1 (centres undefined) | i | -1.0 | 107.0 | 106.0 | 1.7 | i
CCCCCCSc1cc(C)nc2ncnn12 | i | 10.0 | 113.0 | 110.0 | 6.9 | i
CCN(C(=O)COC(=O)/C=C/c1c(C)nn(Cc2ccc(C)cc2)c1C)C1CCS(=O)(=O)C1 (centres undefined) | i | -3.0 | 101.0 | 100.0 | 0.9 | i
CCc1ccc(OCC(=O)N/N=C/c2ccc(OS(=O)(=O)c3ccc(C)cc3)c(OC)c2)cc1 | i | 10.0 | 117.0 | 106.0 | 2.7 | i
COc1ccccc1C1CCN(c2cc(O)ccc2[N+](=O)[O-])CC1 | 100* | -8.0 | 93.0 | 91.0 | 3.0 | i
O=C(NC1CCCCC1)N(C1=NCCCCC1)c1ccc(Br)cc1 | i | 4.0 | 15.0* | 106.0 | -2.2 | i
COC(=O)CCC(=O)OC1(C)C(=O)C2=CN(Cc3ccc(OC)cc3)C(c3ccc(OC)cc3)=CC2=C(Br)C1=O (centres undefined) | i | 11.0 | / | 59.0 | -6.0 | i
CCOC(=O)c1cn(Cc2ccccc2)nc1-c1ccccc1 | i | / | / | / | 0.7 | i
Cc1ccc2nc(NC(=O)C3CC3C)sc2c1 (centres undefined) | i | 3.0 | 102.0 | 101.0 | -1.6 | i
COc1ccc(-c2cc(-c3ccccc3)c(C#N)c(S(C)=O)n2)cc1 (centres undefined) | i | 2.0 | 108.0 | 106.0 | 9.2 | -8.06*
O=C(c1cccnc1)N1CCN(C(=O)c2ccccc2F)CC1 | i | 6.0 | 104.0 | 101.0 | -1.1 | i
CN1C(=O)C(C)(C)c2cc(S(=O)(=O)N3CCCCCC3)ccc21 | i | 3.0 | 99.0 | 100.0 | -0.8 | i
O=C(CSc1n[nH]c(=O)n1Cc1ccco1)Nc1ccccc1Cl | i | -16.0 | 79.0 | 74.0 | -1.0 | i
Cc1ccc(C(=O)NNC(=S)NC(=O)c2ccc(Cl)cc2Cl)cc1 | 100* | -4.0 | 96.0 | 93.0 | 4.5 | i
O=C(Cn1cc(C(F)(F)F)ccc1=O)NCC1CCCO1 (centres undefined) | / | / | / | / | 1.9 | i
COc1ccccc1N1CCN(S(=O)(=O)c2ccccc2)CC1 | i | -4.0 | 96.0 | 94.0 | 0.7 | i
O=[N+]([O-])c1ccc(C(O)C23CN4CN(CN(C4)C2)C3)cc1 (centres undefined) | i | 4.0 | 100.0 | 101.0 | 1.3 | i
O=C(Nc1ccc(Nc2ccncc2)cc1)c1ccc(Nc2ccnc3ccc([N+](=O)[O-])cc23)cc1 | / | -13.0 | 72.0*[inhibitor] | 61.0*[inhibitor] | / | i
O=C(NNC1=C(C(=O)C(F)(F)F)CCC1)c1ccccc1Cl | i | 5.0 | 101.0 | 99.0 | -2.1 | -18.7*
CC1CCC(C(C)C)C(OC(=O)Cn2c(-c3ccc(Br)cc3)[n+](C)c3ccccc32)C1 (centres undefined) | i | 11.0 | 147.0*! | 97.0 | 31.5 | i
O=C(Nc1ccccc1C(=O)NCCCN1CCOCC1)c1ccc(F)cc1 | i | -13.0 | -2.0*[inhibitor] | 1.0*[inhibitor] | -0.9 | i
c1ccc2c(c1)nc(Nc1ccc(N3CCCCC3)cc1)c1nncn12 | i | 2.0 | -4.0* | 99.0 | 17.1 | i
O=C(CSc1nc2ncc(Cl)cc2[nH]1)Nc1ccccc1-c1ccccc1 | 100* | -3.0 | 101.0 | 102.0 | 3.3 | i
Cc1ccc(Oc2nnc(-c3cccs3)c3ccccc23)cc1C | i | -2.0 | 95.0 | 101.0 | 5.0 | i
SMILES | ANO1 block | MEKK2mut PB1 HTS | MEKK2 WT-MEK5 | MEKK3 PB1 HTS | NTR1 ag | TMEM16A act
Cc1ccccc1NC(=O)CN1C(=O)c2cccnc2Oc2ccc(Cl)cc21 | i | -6.0 | 98.0 | 99.0 | -0.1 | i
CCN(CC(=O)Nc1ccc(OC)cc1)CC(=O)N1CC(=O)Nc2ccccc21 | / | / | / | / | 0.7 | i
CC1(C)CC(=O)/C(=C\c2cccc([N+](=O)[O-])c2)C(C)(C)N1 | i | 1.0 | 107.0 | 132.0* | 0.3 | i
COc1cccc(CNC(=O)CC2C(=O)NCCN2CCCc2ccccc2)c1 (centres undefined) | i | 15.0 | 129.0 | 108.0 | 0.8 | i
CC[C@H](C)[C@@H](C(=O)NCCCCCCCCCCC(=O)N1CCN(C(=O)OC(C)(C)C)CC1)n1cc(CCCCN=C(NC(=O)OC(C)(C)C)NC(=O)OC(C)(C)C)nn1 | i | / | / | / | 62.8* | /
CCOC(=O)Cn1nc(C)n(-c2cccc(Cl)c2)c1=O | i | 0.0 | 100.0 | 102.0 | 1.3 | i
CCC(C)(C)NC(=O)c1ccc2c(c1)OCCO2 | i | -4.0 | 98.0 | 102.0 | -0.2 | -26.8*
O=C(CN(Cc1ccccc1Cl)C(=O)c1csnn1)NCCc1ccccc1 | i | 0.0 | 103.0 | 101.0 | -1.1 | i
O=[N+]([O-])c1ccc(/C=C2\CCC(C3=CCCC3)=C2N2CCOCC2)cc1 | i | 2.0 | 1.0* | 101.0 | -0.4 | i
Cc1ccc(/C=C2\S/C(=N/S(=O)(=O)c3cccs3)NC2=O)cc1 | 25* | -2.0 | 98.0 | 101.0 | 0.8 | i
CCN(CC)S(=O)(=O)c1cccc(NC(=O)c2ccc(Br)cc2)c1 | i | 9.0 | 108.0 | 105.0 | 2.4 | i
CC1CCCN(C(=O)c2cc(-c3cccs3)nc3ccccc23)C1 (centres undefined) | / | / | / | / | -0.1 | i
Clc1ccc(-c2noc(CSc3nnc(-c4ccncc4)n3-c3ccccc3)n2)cc1 | 100* | 4.0 | 94.0 | 100.0 | 11.0 | i
C#CCOCCOCCOCCNc1nc(N2CCN(C(=O)CCCCCCCCCCNC(=O)Cn3cc(CCCCCN)nn3)CC2)nc(N2CCN(C(=O)CCCCCCCCCCNC(=O)[C@H]([C@@H](C)CC)n3cc(CCCCN=C(N)N)nn3)CC2)n1 | i | / | / | / | 5.3 | -20.8*
CN(C)CCC(=O)N1c2ccccc2Sc2ccc(C(F)(F)F)cc21 | i | 3.0 | 102.0 | 97.0 | -0.7 | i
COc1cccc(NC(=O)C(C)Sc2nnc(C3CC3)n2C2CC2)c1 (centres undefined) | / | / | / | / | -1.3 | -31.8*
Cc1ccc2oc(=O)c3cc(C(=O)NCCCN4CC(C)CC(C)C4)sc3c2c1 (centres undefined) | i | 13.0 | 142.0* | 101.0 | 7.3 | i
Clc1ccc(-c2nnc(SCc3nc(-c4ccccc4)no3)o2)cc1 | i | 7.0 | 106.0 | 105.0 | 1.8 | -4.7*
COc1ccc(N(C)S(=O)(=O)c2cccc(C(=O)NCC3CCCCC3)c2)cc1 | / | -2.0 | 98.0 | 97.0 | / | -36.9*
O=C(Nc1ncc(Br)s1)C(Cc1ccccc1)n1cccc1 (centres undefined) | 100* | 8.0 | 106.0 | 107.0 | 14.9 | i
CN(Cc1cccnc1)C(=O)CCCc1c[nH]c2ccccc12 | i | 26.0* | 135.0* | 104.0 | 1.0 | i
